From PubChem BioAssay (EPA / NIEHS)
Active and inactive are the calls of the source. Rule for the calls: active = hit-call score of the fitted dose curve at least 0.9, where 1 is the maximum; inactive = score below 0.9.

Legend:
[1] = read-out: Cytochrome P450 (CYP1A1), CYP1A1 (gene 1543); test: LTEA_HepaRG_CYP1A1: Life Technologies and Expression Analysis (LTEA) Assay for Cytochrome P450 (CYP1A1) using HepaRG (AID 2283454); details: mRNA level, 48 h; actives raise or lower the signal
Procedure, shortened: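 CYP1A1 transcript levels measured by Fluidigm qRT-PCR against three housekeeping genes, 48 h after chemical dosing of human HepaRG cells (highest concentration 100 uM, half-log steps, 0.5% DMSO vehicle). Gain or loss of signal fitted relative to DMSO.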

[2] = read-out: CFLAR gene, CFLAR (gene 8837); test: LTEA_HepaRG_CFLAR: Life Technologies and Expression Analysis (LTEA) Assay for CFLAR gene using HepaRG (AID 2283455); details: mRNA level, 48 h; actives raise or lower the signal
Procedure, shortened: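 Transcript level by qRT-PCR (normalized to ACTB, GAPDH and POLR2A) after 48 h chemical exposure of HepaRG cells, top concentration 100 uM with half-log steps, 0.5% DMSO vehicle, duplicates; fitted bidirectionally against DMSO baseline.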

[3] = read-out: Forkhead box O1 (FOXO1), FOXO1 (gene 2308); test: LTEA_HepaRG_FOXO1: Life Technologies and Expression Analysis (LTEA) Assay for Forkhead box O1 (FOXO1) using HepaRG (AID 2283456); details: mRNA level, 48 h; actives raise or lower the signal
Procedure, shortened: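 FOXO1 transcript quantified by qRT-PCR after 48 h chemical exposure (top 100 uM, half-log steps, 0.5% DMSO) of HepaRG cells, housekeeping-normalized (ACTB/GAPDH/POLR2A). Changes fitted in both directions relative to vehicle.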

[4] = read-out: growth arrest and DNA damage 45 (GADD45A), GADD45A (gene 1647); test: LTEA_HepaRG_GADD45A: Life Technologies and Expression Analysis (LTEA) Assay for growth arrest and DNA damage 45 (GADD45A) using HepaRG (AID 2283458); details: mRNA level, 48 h; actives raise or lower the signal
Procedure, shortened: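 Transcript induction or loss, quantified by TaqMan qRT-PCR against three housekeeping genes, is the read-out. HepaRG cells received chemicals for 48 h across eight half-log concentrations from 100 uM in 0.5% DMSO; gain and loss fitted relative to DMSO.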

[5] = read-out: Forkhead box O3 (FOXO3), FOXO3 (gene 2309); test: LTEA_HepaRG_FOXO3: Life Technologies and Expression Analysis (LTEA) Assay for Forkhead box O3 (FOXO3) using HepaRG (AID 2283459); details: mRNA level, 48 h; actives raise or lower the signal
Procedure, shortened: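 FOXO3 transcript measured by qRT-PCR (normalized to ACTB, GAPDH, POLR2A) after 48 h exposure of HepaRG cells in serum-free induction medium. Duplicates, eight half-log concentrations up to 100 uM, 0.5% DMSO; gain or loss fitted against DMSO.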

[6] = read-out: ABC Transporter (ABCB1), ABCB1 (gene 5243); test: LTEA_HepaRG_ABCB1: Life Technologies and Expression Analysis (LTEA) Assay for ABC Transporter (ABCB1) using HepaRG (AID 2283460); details: mRNA level, 48 h; actives raise or lower the signal
Procedure, shortened: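 ABCB1 transcript level measured by TaqMan qRT-PCR against three housekeeping genes after 48 h chemical exposure of differentiated HepaRG cells. Top concentration 100 uM, half-log steps, eight points, 0.5% DMSO vehicle; bidirectional fit relative to DMSO.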

[7] = read-out: growth arrest and DNA damage 45 (GADD45B), GADD45B (gene 4616); test: LTEA_HepaRG_GADD45B: Life Technologies and Expression Analysis (LTEA) Assay for growth arrest and DNA damage 45 (GADD45B) using HepaRG (AID 2283461); details: mRNA level, 48 h; actives raise or lower the signal
Procedure, shortened: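 Transcript level quantified by Fluidigm TaqMan qRT-PCR with three housekeeping genes for normalization, analyzed for up- or down-regulation against 0.5% DMSO. HepaRG cultures dosed 48 h at eight half-log concentrations up to 100 uM, duplicates.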

[8] = read-out: ABC Transporter (ABCC3), ABCC3 (gene 8714); test: LTEA_HepaRG_ABCC3: Life Technologies and Expression Analysis (LTEA) Assay for ABC Transporter (ABCC3) using HepaRG (AID 2283462); details: mRNA level, 48 h; actives raise or lower the signal
Procedure, shortened: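 Transcript level by TaqMan qRT-PCR, normalised to three housekeeping genes, fitted in both directions relative to vehicle. Chemicals tested in duplicate at eight half-log concentrations up to 100 uM for 48 h on HepaRG cells (0.5% DMSO).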

[9] = read-out: ABC Transporter (ABCB11), ABCB11 (gene 8647); test: LTEA_HepaRG_ABCB11: Life Technologies and Expression Analysis (LTEA) Assay for ABC Transporter (ABCB11) using HepaRG (AID 2283463); details: mRNA level, 48 h; actives raise or lower the signal
Procedure, shortened: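 ABCB11 transcript levels quantified by TaqMan qRT-PCR against three housekeeping genes after 48 h chemical exposure of HepaRG cultures. Concentrations up to 100 uM in half-log steps, 0.5% DMSO vehicle; both induction and suppression scored.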

[10] = read-out: ABC Transporter (ABCC2), ABCC2 (gene 1244); test: LTEA_HepaRG_ABCC2: Life Technologies and Expression Analysis (LTEA) Assay for ABC Transporter (ABCC2) using HepaRG (AID 2283464); details: mRNA level, 48 h; actives raise or lower the signal
Procedure, shortened: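 Endpoint is ABCC2 transcript level from qRT-PCR, normalized to three housekeeping genes and fitted bidirectionally relative to DMSO. Human HepaRG cells received test chemical for 48 h at up to 100 uM (8 points, half-log steps, 0.5% DMSO), duplicate wells.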

[11] = read-out: Broad substrate specificity ATP-binding cassette transporter ABCG2 (Homo sapiens) (UniProt Q9UNQ0); test: LTEA_HepaRG_ABCG2: Life Technologies and Expression Analysis (LTEA) Assay for ABC Transporter (ABCG2) using HepaRG (AID 2283465); details: mRNA level, 48 h; actives raise or lower the signal
Procedure, shortened: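 ABCG2 transcript was quantified by TaqMan qRT-PCR against three housekeeping genes in HepaRG cells. Cells were treated in duplicate for 48 h across an 8-point half-log series up to 100 uM, with 0.5% DMSO vehicle. Gain or loss versus DMSO was fit.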

[12] = read-out: ATP-citrate lyase (ACLY), ACLY (gene 47); test: LTEA_HepaRG_ACLY: Life Technologies and Expression Analysis (LTEA) Assay for ATP-citrate lyase (ACLY) using HepaRG (AID 2283466); details: mRNA level, 48 h; actives raise or lower the signal
Procedure, shortened: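 ACLY mRNA quantified by qRT-PCR on Fluidigm arrays against three housekeeping genes, after 48 h chemical treatment of HepaRG cells (top concentration 100 uM, half-log steps, 0.5% DMSO vehicle). Up- or down-regulation fitted relative to DMSO.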

[13] = read-out: Peroxisomal acyl-coenzyme A oxidase 1 (ACOX1) gene, ACOX1 (gene 51); test: LTEA_HepaRG_ACOX1: Life Technologies and Expression Analysis (LTEA) Assay for Peroxisomal acyl-coenzyme A oxidase 1 (ACOX1) gene using HepaRG (AID 2283467); details: mRNA level, 48 h; actives raise or lower the signal
Procedure, shortened: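 ACOX1 transcript levels were quantified by TaqMan qRT-PCR against three housekeeping genes after 48 h chemical exposure of differentiated human HepaRG cells. Exposure used eight half-log steps topping at 100 uM, 0.5% DMSO vehicle, in duplicate. Bidirectional curve fits were made relative to DMSO.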

[14] = read-out: Alkaline Phosphatase, Placental (ALPP) gene, ALPP (gene 250); test: LTEA_HepaRG_ALPP: Life Technologies and Expression Analysis (LTEA) Assay for Alkaline Phosphatase, Placental (ALPP) gene using HepaRG (AID 2283468); details: mRNA level, 48 h; actives raise or lower the signal;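 for AC50: differentiated human HepaRG liver cells in serum-free induction medium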
Procedure, shortened: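 ALPP transcript level, measured by qRT-PCR and normalized to three housekeeping genes (ACTB, GAPDH, POLR2A), after 48 h dosing of differentiated HepaRG in serum-free induction medium. Top concentration 100 uM with half-log dilutions (8 points, 0.5% DMSO, duplicates); bidirectional fitting relative to DMSO.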

[15] = read-out: Bcl-2 (BAD) gene, BAD (gene 572); test: LTEA_HepaRG_BAD: Life Technologies and Expression Analysis (LTEA) Assay for Bcl-2 (BAD) gene using HepaRG (AID 2283469); details: mRNA level, 48 h; actives raise or lower the signal
Procedure, shortened: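 Read-out: qRT-PCR of BAD mRNA, normalized to three housekeeping genes. Human HepaRG cultures got 48 h chemical exposure in 0.5% DMSO, duplicate eight-point half-log series topping at 100 uM. Gain or loss of signal fitted versus DMSO vehicle.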

[16] = read-out: adenosine kinase (ADK) gene, ADK (gene 132); test: LTEA_HepaRG_ADK: Life Technologies and Expression Analysis (LTEA) Assay for adenosine kinase (ADK) gene using HepaRG (AID 2283471); details: mRNA level, 48 h; actives raise or lower the signal
Procedure, shortened: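 HepaRG (human liver), 48 h chemical exposure, 8-pt half-log series, top 100 uM, 0.5% DMSO vehicle. Readout: ADK mRNA by qRT-PCR vs housekeeping genes; bidirectional curve fit relative to DMSO baseline.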

[17] = read-out: Alpha-fetoprotein (AFP) gene, AFP (gene 174); test: LTEA_HepaRG_AFP: Life Technologies and Expression Analysis (LTEA) Assay for Alpha-fetoprotein (AFP) gene using HepaRG (AID 2283472); details: mRNA level, 48 h; actives raise or lower the signal
Procedure, shortened: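 Chemicals were tested on differentiated HepaRG cells for 48 hours at eight concentrations up to 100 uM, with 0.5% DMSO as vehicle. AFP expression was then quantified by qRT-PCR and analyzed for gain or loss relative to DMSO.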

[18] = read-out: BCL2L11 (gene 10018); test: LTEA_HepaRG_BCL2L11: Life Technologies and Expression Analysis (LTEA) Assay for Bcl-2 (BCL2L11) gene using HepaRG (AID 2283473); details: mRNA level, 48 h; actives raise or lower the signal
Procedure, shortened: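 BCL2L11 transcript levels are measured by Fluidigm qRT-PCR, normalized to three housekeeping genes. HepaRG cultures were plated 48 h, then treated 48 h with test chemical (top 100 uM, half-log, 0.5% DMSO vehicle); curves were fitted bidirectionally against DMSO.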

[19] = CEETOX_H295R_TESTO: CeeTox H295R High-throughput Steroidogenesis Assay for Testosterone (TESTO) (AID 2283457); details: actives raise or lower the signal
Procedure, shortened: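 Testosterone secreted into the medium over 48 h by H295R cells (maximum passage 10) was quantified by LC-MS/MS after MTBE extraction. Fitted in both directions against DMSO, with concentrations diluted until MTT viability was ≥70%.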

[20] = read-out: Bcl-2 (BAX) gene, BAX (gene 581); test: LTEA_HepaRG_BAX: Life Technologies and Expression Analysis (LTEA) Assay for Bcl-2 (BAX) gene using HepaRG (AID 2283470); details: mRNA level, 48 h; actives raise or lower the signal
Procedure, shortened: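 Cells were thawed, plated for 48 h, moved to serum-free induction medium and dosed for 48 h (highest concentration 100 uM, half-log steps, 0.5% DMSO). Total RNA was then analysed for BAX expression by qRT-PCR.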

Measured: AC50

Broad substrate specificity ATP-binding cassette transporter ABCG2 (Homo sapiens), sequence (Q9UNQ0 whole entry, looked up): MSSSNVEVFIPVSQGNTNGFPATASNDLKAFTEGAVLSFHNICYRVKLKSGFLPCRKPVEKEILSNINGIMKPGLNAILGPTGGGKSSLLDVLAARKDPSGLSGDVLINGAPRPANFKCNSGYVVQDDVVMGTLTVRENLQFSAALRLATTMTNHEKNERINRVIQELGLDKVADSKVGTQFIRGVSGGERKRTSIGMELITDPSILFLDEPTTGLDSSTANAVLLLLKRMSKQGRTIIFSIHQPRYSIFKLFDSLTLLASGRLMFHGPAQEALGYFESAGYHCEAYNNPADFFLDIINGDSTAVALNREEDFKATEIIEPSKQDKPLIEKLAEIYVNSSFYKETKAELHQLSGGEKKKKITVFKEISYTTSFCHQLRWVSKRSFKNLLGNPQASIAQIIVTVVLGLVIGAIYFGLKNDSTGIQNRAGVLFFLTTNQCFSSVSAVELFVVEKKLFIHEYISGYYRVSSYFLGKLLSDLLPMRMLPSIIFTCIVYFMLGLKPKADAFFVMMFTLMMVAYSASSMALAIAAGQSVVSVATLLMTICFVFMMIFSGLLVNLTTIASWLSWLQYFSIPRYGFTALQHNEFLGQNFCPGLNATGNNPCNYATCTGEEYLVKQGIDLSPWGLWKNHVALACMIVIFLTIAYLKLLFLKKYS

CCCCOC(=O)c1ccccc1C(=O)OCc1ccccc1
active: [1] 15.1 µM
inactive: [2] | [3] | [4] | [5] | [6] | [7] | [8] | [9] | [10] | [11] | [12] | [13] | [14] | [15] | [16] | [17] | [18]

Cc1ccc(N=C=O)cc1N=C=O
active: [1] 40.4 µM | [9] 20.2 µM | [12] 12.5 µM | [17] 50 µM
inactive: [2] | [3] | [4] | [5] | [6] | [7] | [8] | [10] | [11] | [13] | [14] | [15] | [16] | [18]

O=C(Nc1ccccc1)c1ccccc1I
active: [1] 27.7 µM | [5] 14.6 µM | [7] 17.1 µM | [9] 23.3 µM | [11] 11.7 µM | [17] 50 µM
inactive: [2] | [3] | [19] | [4] | [6] | [8] | [10] | [12] | [13] | [15] | [20] | [16] | [18]

[Cl-].[Cl-].[Hg+2]
inactive: [2] | [3] | [4] | [5] | [6] | [8] | [9] | [10] | [11] | [12] | [13] | [14] | [15] | [16] | [17] | [18]
active: [1] 50 µM | [7] 50 µM

CCNS(=O)(=O)C(F)(F)C(F)(F)C(F)(F)C(F)(F)C(F)(F)C(F)(F)C(F)(F)C(F)(F)F
active: [1] 69.3 µM | [9] 23.7 µM | [17] 65.2 µM
inactive: [2] | [3] | [4] | [5] | [6] | [7] | [8] | [10] | [11] | [12] | [13] | [14] | [15] | [20] | [16] | [18]

Clc1ccc(Cl)c(Cl)c1
active: [2] 50 µM | [4] 9.92 µM | [9] 50 µM | [14] 9.92 µM | [17] 50 µM
inactive: [1] | [3] | [5] | [6] | [7] | [8] | [10] | [11] | [12] | [13] | [15] | [16] | [18]

CCOC(=O)[C@]1(c2ccccc2)Oc2ccccc2[C@@H]1N
inactive: [2] | [5] | [6] | [8] | [12] | [15] | [16] | [17] | [18]
active: [1] 13 µM | [3] 83.3 µM | [4] 76.2 µM | [7] 76.8 µM | [9] 78.7 µM | [10] 82.2 µM | [11] 50 µM | [13] 87.5 µM | [20] 75.7 µM
